High-throughput results from PubChem BioAssay.
GLS inhibitor = blocks human kidney-isoform glutaminase activity; GLS enzymatic activity, qHTS titration; 410,000 compounds, 0.21% hits; Potency, µM (titrated, usually from 45.5 µM), for inactives: at the top dose activity change, negative = inhibition, most hits filed as inhibitors; AID 624170; further: on the % scale 0 is the no-effect control and ±100 the full control effect
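hKGA in 45 mM KH2PO4 pH 8.2, 0.02% Tween-20 with pin-transferred compounds; 1 mM L-glutamine (stock) plus glutamate oxidase/HRP/Amplex Red coupling added. Fluorescence read initially and after 30 min at RT.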
HP1b chromo inh = blocks HP1-beta chromodomain binding to methylated histone tails | P83916 | AlphaScreen HP1-beta / biotin-H3K9me3 peptide binding | Potency, µM (titrated, usually from 114 µM), for inactives: at the top dose activity change, negative = inhibition, hits mostly inhibitors | 390,000 compounds, 0.56% hits | AID 540317; further: nearly all actives have a fitted effect of over 70% in size
Target sequence (P83916 whole entry, looked up): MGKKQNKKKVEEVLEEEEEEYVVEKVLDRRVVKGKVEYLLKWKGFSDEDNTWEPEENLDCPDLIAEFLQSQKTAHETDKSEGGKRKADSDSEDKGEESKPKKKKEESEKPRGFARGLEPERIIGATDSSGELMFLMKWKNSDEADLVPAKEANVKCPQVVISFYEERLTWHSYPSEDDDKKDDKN
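Compound inhibition of the preformed complex between 50 nM HP1-beta and 50 nM biotinylated H3K9me3 peptide was read by AlphaScreen. Buffer was PBS pH 7.4 with 0.01% Tween-20. Incubations ran 30 min at room temperature, with 10 ug/mL donor/acceptor beads.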
G9a inh = blocks human histone lysine methyltransferase G9a. Q96KQ7. G9a H3K9 monomethylation, AlphaScreen, 2 h. Potency, µM (top dose mostly 102 µM), without a hit: at the highest dose activity, negative = inhibition, usual class: inhibitors. 350,000 compounds, 8.8% hits. AID 504332; further: on the % scale 0 is the no-effect control and ±100 the full control effect; nearly all actives have a fitted effect of over 75% in size
Target sequence (Q96KQ7 913-1193 limits assumed): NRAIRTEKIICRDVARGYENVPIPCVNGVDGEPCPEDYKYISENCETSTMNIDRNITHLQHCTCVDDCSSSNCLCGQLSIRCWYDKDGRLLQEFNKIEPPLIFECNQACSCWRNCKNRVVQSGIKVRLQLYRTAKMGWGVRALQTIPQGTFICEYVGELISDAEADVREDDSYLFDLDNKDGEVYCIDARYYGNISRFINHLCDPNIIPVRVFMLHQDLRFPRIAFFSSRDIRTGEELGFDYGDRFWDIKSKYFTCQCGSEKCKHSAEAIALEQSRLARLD
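G9a (20 nM) was preincubated 15 min with compound, then reacted 2 h at room temperature with 500 nM biotin-H3K9 peptide and 20 µM SAM. Monomethyl-H3K9 detected by AlphaScreen using anti-H3K9me1 antibody.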
L3MBTL1 inh = inhibitors of human L3MBTL1 | Q9Y468 | AlphaScreen L3MBTL1–H3K9me1 peptide binding | Potency, µM (titrated, usually from 57.1 µM), for inactives: top-dose activity, negative = inhibition, usual class: inhibitors | 230,000 compounds, 0.66% hits; further: on the % scale 0 is the no-effect control and ±100 the full control effect; nearly all actives have a fitted effect of over 60% in size
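Displacement of a biotinylated histone H3(1-15) peptide monomethylated at Lys9 (75 nM) from L3MBTL1 (50 nM) was measured by AlphaScreen after a 30 min room-temperature compound incubation; cefsulodin titration served as intraplate control.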
BAZ2B inh = BAZ2B (human) inhibition | Q9UIF8 | AlphaScreen BAZ2B-H3K14Ac peptide displacement | Potency, µM (top dose mostly 114 µM), for the others: top-dose activity change, negative = inhibition, actives largely listed as inhibitors | 360,000 compounds, 4.4% hits; further: on the % scale 0 is the no-effect control and ±100 the full control effect; nearly all actives have a fitted effect of over 60% in size
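Protein-peptide AlphaScreen: BAZ2B 50 nM, b-H3K14Ac 50 nM, 1x PBS pH 7.4 + 0.01% Tween-20. Preincubation 30 min RT; cpd 30 min RT (top 110 uM); beads 20 min RT, light-protected.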
JMJD2A Tudor inh = blocks the human JMJD2A Tudor domain. 390,000 compounds, 4.4% hits. Potency, µM (doses to about 114 µM), inactives show at the top dose activity change, negative = inhibition, most hits filed as inhibitors. AlphaScreen JMJD2A-Tudor / H3K4me3 peptide binding. O75164; further: on the % scale 0 is the no-effect control and ±100 the full control effect; nearly all actives have a fitted effect of over 50% in size
Active calls of the source: *; ? = inconclusive; . = no result shown; [ ] = dose if it differs, or a comment. Rows were chosen to be rich in hits. Some 10% of all compounds tested hit in one or more screens of this group. The call rests on the fitted dose curve; in most records, active means well fitted curve in the direction sought with a large enough effect; inconclusive means small, poorly fitted or top-dose-only effect, or another doubt; inactive means no such curve, though single readings can be large; an effect the other way counts as inactive or inconclusive. Potency means the concentration at half of the fitted maximal effect.

SMILES | GLS inhibitor | HP1b chromo inh | G9a inh | L3MBTL1 inh | BAZ2B inh | JMJD2A Tudor inh
CCCCC1CCC(C(=O)N2CC(=O)Nc3ccc(Br)cc3C2c2ccc(F)cc2)CC1 (stereo not given) | -13.0% | 24.9% | ? | . | -15.9% | -24.9%
CCN(CC)S(=O)(=O)c1ccc(N/N=C/c2ccc(O)cc2O)nc1 | 2.5% | 36.7% | 17.5%[59 µM] | ? | 25.1µM* | -28.4%
Cc1ccc(NC(=O)C2CCCN2S(=O)(=O)c2cccc3cccnc23)cc1C (stereo not given) | 3.8% | 28.3% | -2.5%[59 µM] | . | -2.0% | -11.3%
CCOC(=O)CSC1=C(C#N)C(=O)NC(c2ccc(OC)c(OC)c2)S1 (stereo not given) | 12.8% | ? | ? | 11.2% | 50.1µM* | 39.8µM*
c1ccc2c(CN3CCOCC3)c3ccccc3c(CN3CCOCC3)c2c1 | 19.2% | 21.8% | ? | -4.1% | -33.3% | -16.9%
C[C@@H]1C=C[C@](Cc2ccccc2)(C(=O)NCCc2c[nH]c3ccccc23)N1C(=O)c1ccccc1 | 6.2% | -15.7% | 50.1µM* | -7.4% | ? | ?
COc1ccccc1CN1CCN(S(=O)(=O)c2ccccc2)CC1 | -1.1% | ? | ? | . | 31.6µM* | 39.8µM*
CC1CN(Cc2cnc(Cl)s2)CC(C)O1 (stereo not given) | -1.6% | 44.6% | ? | -15.0%[11.4 µM] | -18.3% | -11.0%
CCOC(=O)c1ccccc1NC(=O)Cn1c(=O)n(CCCC(=O)NCc2ccc3c(c2)OCO3)c(=O)c2ccccc21 | -5.1% | 54.0% | -20.8%[59 µM] | . | 4.8% | -8.9%
Cc1ccc(C)c(NC(=O)Nc2csc3c2CCCC3)c1 | 1.3% | 18.4% | -18.6%[59 µM] | . | -1.5% | -8.4%
CCOC(=O)c1c(NC(C)=O)c2c3c(sc2n1Cc1ccc(Cl)cc1)CCCC3 | -3.8% | 25.6% | 5.3%[59 µM] | . | -3.3% | -16.7%
CCCOc1ccc(N2C(=O)CC(SCC(N)C(=O)OCC)C2=O)cc1 (stereo not given) | -1.0% | 41.1% | 70.8µM* | 7.0% | -3.1% | -9.0%
Cc1ccccc1CN1CCN(CC2CC3C=CC2C3)CC1 (stereo not given) | 9.0% | ? | 3.16µM* | . | 22.4µM* | 5.62µM*
O=C(CCC(=O)N1CCOc2ccc(Cl)cc21)NCCCN1CCN(c2ccccc2F)CC1 | -3.4% | 21.4% | 89.1µM* | 3.1% | ? | -18.8%
Cc1ccc(-c2c[n+](CC(=O)Nc3nc(-c4ccc(F)cc4)cs3)c3n2CCC3)cc1 | 8.0% | -18.3% | 44.7µM* | -7.2% | -36.6% | -31.2%
N=C1/C(=C\c2ccc(-c3cccc(C(=O)O)c3)o2)C(=O)N=C2SC=C(c3ccccc3)N12 | 1.0% | ? | 11.2µM* | 22.4µM* | 22.4µM* | -20.6%[11.4 µM]
O=C(/C=C\c1ccccc1)Oc1cccc2cccnc12 | 1.4% | 39.7% | 22.8% | ? | 39.8µM* | 2.9%
C=Cc1cc(F)c(S(=O)(=O)N2CCN(S(=O)(=O)c3ccc4c(c3)OCCO4)CC2)cc1F | . | . | . | . | . | -7.5%
O=C(NCCCN1CCOCC1)c1c(O)c2ccccc2[nH]c1=O | 2.1% | 55.6% | 50.1µM* | -1.7% | -10.4% | -22.9%[57.1 µM]
Cn1ncc(Br)c1C(=O)N1CCCCCC1 | 6.7% | 13.2% | 31.6µM* | . | 4.4% | -2.0%
COc1cccc(-n2c(=O)[nH]cc(C(=O)Nc3ccc(NC(C)=O)cc3)c2=O)c1 | -0.9% | 41.9% | 44.7µM* | 5.2% | -6.6% | -23.4%
Cc1cccc(NC2=CC(c3cccc(Br)c3)N(c3cccc(C)c3)C2=O)c1 (stereo not given) | 5.2% | 40.0% | -44.2%[59 µM] | . | -25.1% | -16.8%
COc1cc2c(cc1OC)C(COc1ccccc1OC)N(C(=O)COc1ccc(Cl)cc1)CC2 (stereo not given) | 1.9% | 16.8% | -35.4%[59 µM] | . | -22.7% | -32.1%
O=C(NCc1cccs1)c1ccc(CSc2nc3ccncc3n2Cc2cccc(F)c2)cc1 | -1.2% | 34.3% | ? | . | -4.3% | -20.8%
CCOC(=O)C1CCCN(C(=O)CSc2ccc(NC(C)=O)cc2)C1 (stereo not given) | 2.3% | 52.4% | 35.5µM* | 7.7% | -19.8% | 0.3%
SMILES | GLS inhibitor | HP1b chromo inh | G9a inh | L3MBTL1 inh | BAZ2B inh | JMJD2A Tudor inh
Cc1ccc(N2C(=O)C(CC(=O)Nc3ccc(F)cc3)N(CCC3=CCCCC3)C2=O)cc1 (stereo not given) | -2.5% | 31.3% | 13.4%[59 µM] | . | -5.6% | -13.2%
COc1ccc(-n2c(C)cc(/C=C3\C(=N)N4N=C(CC(=O)N5CCOCC5)SC4=NC3=O)c2C)c(OC)c1 | 65.7% | -2.7%[57 µM] | 8.2% | . | ? | ?
Cc1cccc(C)c1N(CCCc1cccnc1)C(=O)[C@@H](C)N | -1.0% | . | . | . | . | .
CCN1C(=O)/C(=C2\SC(=S)N(CC3CCCO3)C2=O)c2ccccc21 (stereo not given) | . | . | 3.98µM* | . | 10µM* | .
COc1cc(/C=C/C(=O)c2ccccc2O)cc(OC)c1OC | 18.4% | -31.6% | 44.7µM* | -6.9% | 56.2µM* | 50.1µM*
CCC(=O)N1c2ccc(S(=O)(=O)CCC(=O)Nc3ccc(OC)cc3OC)cc2CC1C (stereo not given) | 1.9% | 25.0%[57 µM] | 39.8µM* | . | -27.1% | ?
Cc1ccc(CSc2nnc3[nH]c(=O)cc(-c4ccccc4)n23)cc1 | 7.2% | 58.8% | ? | . | -1.9% | -5.8%
CCC(Sc1nc2ccccc2c2nc(CCn3c(C)nc4ccccc43)nn12)C(=O)Nc1ccc(F)cc1 (stereo not given) | 2.5% | 12.7% | -1.1%[59 µM] | . | -0.3% | -20.3%
COc1ccc(OC)c(NC(=O)c2c(NCc3ccc(OC)c(OC)c3)sc3c2CCC(C)C3)c1 (stereo not given) | -11.8% | ? | 12.6µM* | . | ? | 50.1µM*
O=C(OCC#CCSc1nnc(-c2cccc3ccccc23)o1)c1ccsc1 | . | . | . | . | . | 29.3%
COc1ccc(C2C(C(=O)Nc3ccc(C)cc3C)=C(C)Nc3nc(SC)nn32)cc1OC (stereo not given) | 9.1% | 7.4% | 11.3%[59 µM] | . | 0.5% | -15.0%
Cc1cccc(C(=O)Nc2cccc(OCc3cc(=O)n4c(C)csc4n3)c2)c1 | -11.4% | 41.9% | -31.7%[59 µM] | . | -0.3% | -13.9%
Cc1c(N=C(N)/N=C(\N)Nc2ccc(Br)cc2)c(=O)n(-c2ccccc2)n1C | -7.9% | 13.1% | 42.6%[59 µM] | 8.4% | 14.3% | 31.6µM*
c1coc(CNc2nc3ccccc3s2)c1 | 0.3% | 5.9% | 17.5%[2.33 µM] | . | -14.4% | -19.0%
COc1ccc2c(c1)c1c(c(=O)n(Cc3ccccc3)c(=O)n1CC(=O)NCc1ccc(C)cc1)n2C | 7.2% | 31.2% | 0.9%[59 µM] | . | -8.1% | 6.9%
CC1(C)CC(=O)c2cc(C(=O)Nc3ccc(Br)cc3)c(=O)[nH]c2C1 | -0.1% | 27.2% | -36.5%[59 µM] | . | 2.1% | -9.9%
O=C(NCCc1ccc(Cl)cc1)c1ccc(CS(=O)(=O)Cc2ccccc2F)o1 | -1.0% | 32.5% | 4.8%[59 µM] | . | -1.0% | -10.9%
